FLuc inh-1: blocks purified firefly luciferase enzyme activity. purified P. pyralis luciferase, luminescence, biochemical. 76,000 tested, 2.5% active. Potency, µM (top dose mostly 115 µM), hits mostly inhibitors. P08659; note: % is set by controls: 0 for no effect and ±100 for the full control effect; nearly all actives have a fitted effect of over 65% in size
Target sequence (P08659 whole entry, looked up): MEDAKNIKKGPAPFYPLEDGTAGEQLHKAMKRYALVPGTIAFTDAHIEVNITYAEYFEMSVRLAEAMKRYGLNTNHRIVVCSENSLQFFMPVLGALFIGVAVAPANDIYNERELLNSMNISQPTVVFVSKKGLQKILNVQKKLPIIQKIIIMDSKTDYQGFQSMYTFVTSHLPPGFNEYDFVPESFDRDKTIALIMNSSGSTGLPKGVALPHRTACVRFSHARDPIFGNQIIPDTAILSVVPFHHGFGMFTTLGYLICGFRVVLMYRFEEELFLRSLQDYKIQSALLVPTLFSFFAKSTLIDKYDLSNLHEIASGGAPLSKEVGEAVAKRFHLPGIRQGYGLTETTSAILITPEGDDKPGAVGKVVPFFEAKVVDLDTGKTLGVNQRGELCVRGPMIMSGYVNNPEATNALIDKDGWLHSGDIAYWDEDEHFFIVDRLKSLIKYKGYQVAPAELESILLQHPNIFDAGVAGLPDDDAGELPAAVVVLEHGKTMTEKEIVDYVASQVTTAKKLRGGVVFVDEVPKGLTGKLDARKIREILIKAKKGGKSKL
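Purified P. pyralis luciferase (10nM final) in 50mM Tris acetate pH 7.5, 10mM Mg acetate, 0.01% Tween-20, 0.05% BSA with 10uM D-luciferin and 10uM ATP. Compounds titrated qHTS. Luminescence imaged on CCD.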
HEK293 tox: HEK 293 cell cytotoxicity; HEK 293 viability, ATP luminescence (CellTiter-Glo), 48-72 h; Potency, µM (doses to about 115 µM), for inactives: at the top dose activity change, negative = cytotoxicity, hits mostly inhibitors; 94,000 tested, 6.6% active; note: % is set by controls: 0 for no effect and ±100 for the full control effect; nearly all actives have a fitted effect of over 60% in size
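HEK 293 cells seeded at 250 cells/well were exposed to compound for 48 or 72 hr at 37 degree Celsius. Viability taken as ATP content by CellTiter-Glo luminescence.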
hNpr1 antagonist: antagonists of human natriuretic peptide receptor Npr1; HEK293 hNpr1 GloSensor cGMP, ANP-stimulated luminescence; AID 1347048; P16066; Potency, µM (series often up to 46.3 µM), for inactives: at the top dose activity change, negative = inhibition, most hits filed as inhibitors; 76,000 tested, 1.6% active; calls by dose curve; note: % is set by controls: 0 for no effect and ±100 for the full control effect; nearly all actives have a fitted effect of over 60% in size
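Compound pre-incubated 30 min at room temperature on GloSensor-loaded HEK293 cells stably carrying hNpr1 and the pGS-40F cGMP biosensor. Stimulation uses hNppA at 0.1 nM final; luminescence is taken at baseline and 20 min post-agonist.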
NIH3T3 tox: cytotoxic compounds in NIH 3T3 cells | Potency, µM (titrated, usually from 96.7 µM), for the others: at the top dose activity change, negative = cytotoxicity, usual class: inhibitors | NIH 3T3 viability, CellTiter-Glo ATP luminescence, 48-72 h | 94,000 tested, 4.3% active; note: % is set by controls: 0 for no effect and ±100 for the full control effect; nearly all actives have a fitted effect of over 55% in size
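ATP-dependent luminescence (CellTiter-Glo) served as the viability signal for NIH 3T3 cells treated with compound for 48 or 72 hr at 37 °C.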
FLuc SDR no ATP: stabilizes firefly luciferase without ATP | Purified FLuc-C-HiBiT, Nano-Glo HiBiT luminescence, no ATP | 1,300 tested, 7.8% active | Potency, µM (doses to about 32.7 µM), for inactives: at the highest dose activation (signal gain), hits mostly activators | shares compounds with FLuc inh-1; note: nearly all actives have a fitted effect of over 55% in size
FLuc SDR ATP: stabilizes firefly luciferase with ATP present; AID 1963319; 1,300 tested, 8.7% active; shares compounds with FLuc inh-1; purified FLuc-C-HiBiT + ATP, HiBiT complementation luminescence; Potency, µM (titrated, usually from 32.7 µM), for inactives: at the top dose activation (gain of signal), hits mostly activators;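 note: signal reports ligand binding via conformational change of the enzyme rather than luciferase catalysis; % of control where 0% means no effect; nearly all actives have a fitted effect of over 55% in size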
FLuc inh-2: inhibitors of firefly luciferase enzymatic activity; AID 1963320; purified FLuc-C-HiBiT enzyme, luciferin luminescence; 1,300 tested, 42% active; Potency, µM (series often up to 32.7 µM), inactives show at the top dose activity change, negative = inhibition, most hits filed as inhibitors; shares compounds with FLuc inh-1; note: % is set by controls: 0 for no effect and ±100 for the full control effect; nearly all actives have a fitted effect of over 70% in size
Active calls of the source: *; i = inactive; ? = inconclusive; · = no result shown; [ ] = remark or other dose. Only some compounds are listed: those with a hit (about 11% of all), similar ones and a draw of the others. Unless noted, calls come from the whole dose curve; as a rule, active = well fitted curve in the direction sought with a large enough effect; inconclusive = small, poorly fitted or top-dose-only effect, or another doubt; inactive = no such curve, though single readings can be large; an effect the other way counts as inactive or inconclusive. Potency is the fitted concentration of half-maximal effect.

SMILES	FLuc inh-1	HEK293 tox	hNpr1 antagonist	NIH3T3 tox	FLuc SDR no ATP	FLuc SDR ATP	FLuc inh-2
CSc1ccc(-c2cccc(CN3CCC(NC(=O)c4cccnc4)CC3)c2)cc1	·	-10%	·	-16%	·	·	·
NC(=O)c1cccc(-c2cc3c(cn2)CN(Cc2ccccc2)CCN3)c1	14µM*	?	-2%[70.6 µM]	-20%[138 µM]	17%[49.3 µM]	12%[49.3 µM]	?
C=CCN(C)C(=O)[C@@H]1Cc2c[nH]c3cccc(c23)[C@H](CC(C)C)N1	i	?	-11%[70.6 µM]	?	·	·	·
O=C(Nc1ccccc1)C1CCN(C(=O)N2CC3CC(C2)[C@H]2CCCC(=O)N2C3)CC1 (stereo not given in full)	i	-3%	-5%	-6%	11%	8%	5%
Cc1ccc(-n2nc(C)c([C@@H]3C=C[C@@H](NC(=O)NCc4ccccc4)C3)c2C)cc1Cl	7.9µM*	-23%[172 µM]	?	?	19%[49.3 µM]	?	?
COCCN1CCOc2nc(-c3cc(F)cc(OC)c3)ncc2C1=O	1.6µM*	-27%[172 µM]	?	28µM*	?	?	11µM*
COCCNC(=O)[C@@H](C)C1CC[C@@]2(C)Cc3sc(CSc4ccccc4)nc3[C@@H](C)[C@@H]2[C@H]1O (stereo not given in full)	7.1µM*	?	11µM*	?	28%	?	?
CN1C[C@@H](NS(=O)(=O)c2ccc(C#N)cc2)C[C@H]1c1nc(-c2ccc(Cl)cc2)no1	10µM*	?	?	?	4%	4%	?
O=C(Nc1ccc(F)cc1)C1CCN(C(=O)c2ncn3c2COC(c2ccccc2)C3)CC1 (stereo not given)	1.6µM*	-30%	?	-31%	9%	1.1µM*	1.8µM*
CC(=O)N1CCN(Cc2ccccc2-c2ccccc2F)CC1	·	-27%[172 µM]	·	?	·	·	·
COc1ccccc1C(=O)N1CCCC1C(=O)N1CCC(N2CCCC2=O)CC1 (stereo not given)	·	-6%	·	i	·	·	·
COc1ccc(CN2Cc3[nH]cnc3C[C@H]2c2nc(-c3ccc(F)c(Cl)c3)no2)cc1	i	?	-13%	?	·	·	·
O=C(CN1C(=O)C(Oc2ccc(F)cc2)C12CCCCC2)NCCc1ccccn1 (stereo not given)	·	-7%	·	-19%	·	·	·
c1ccc2cc(-c3nc(C4CCOC4)no3)ncc2c1 (stereo not given)	2.5µM*	1%	?	-29%	15%	?	?
CCS(=O)(=O)c1cccc(C(=O)Nc2ccc(-c3nc4ccccc4s3)c(O)c2)c1	·	·	·	·	4%	4%	?
Cc1cc(-c2cc3c(cn2)CN(Cc2ccccc2O)CCN3)ccn1	5.6µM*	?	?	?	21%[49.3 µM]	13%[49.3 µM]	?
Fc1ccccc1-c1nc(-c2ccccc2)no1	·	·	·	·	?	?	1.6µM*
CC(=O)N1CCCN(Cc2ccc3c(c2)OCO3)c2ccccc21	i	?	4%	?	·	·	·
CC(=O)Nc1cccc(C(=O)NCCn2ccn3nc(-c4ccc(C)cc4C)cc3c2=O)c1	5µM*	40µM*	-19%	?	31%	?	9.9µM*
COc1cccc(CNC(=O)Cn2c(-c3ccccc3)nc(C)cc2=O)c1	i	?	-1%	-16%	·	·	·
COc1ccc(S(=O)(=O)N2CCC(OCc3noc(C4CCCO4)n3)CC2)cc1 (stereo not given)	·	-12%	·	-24%	·	·	·
CCC(=O)Nc1cc2nn(-c3ccc(C)cc3)nc2cc1C	·	·	·	·	?	?	0.39µM*
CC(=O)Nc1ccc(NC(=O)c2cc(-c3ccc4c(c3)OCCO4)on2)cc1	·	·	·	·	?	?	0.62µM*
COc1ccc(NC(=O)N2CCc3c(C(=O)NCc4ccncc4)cccc32)cc1	1.3µM*	?	11µM*	?	12µM*	0.88µM*	0.62µM*
C[S+](=O)([O-])N1CCC(c2nnc3n2C(C(=O)NCc2ccc(Cl)cc2)CC3)CC1 (stereo not given)	·	i	·	0%	·	·	·
SMILES	FLuc inh-1	HEK293 tox	hNpr1 antagonist	NIH3T3 tox	FLuc SDR no ATP	FLuc SDR ATP	FLuc inh-2
Cc1ccc(-c2cc3c(=O)n(CCNC(=O)c4cccc(Cl)c4)ccn3n2)c(C)c1	1.6µM*	?	?	?	28%	?	3.9µM*
COc1ccc(-n2nc3ccc(NC(=O)c4c(OC)cccc4OC)cc3n2)cc1	·	·	·	·	16%	12%	-16%
COc1ccc(CCNC(=O)C2CCCN2C(=O)c2cccc(-c3cccnc3)c2)cc1 (stereo not given)	·	-25%	·	-11%	·	·	·
CN1CCC(NC[C@H]2Cn3c(-c4ccc5c(c4)OCCO5)cnc3CO2)CC1	i	?	-1%[70.6 µM]	?	·	·	·
COc1ccc(-c2cccc(COc3cnc4c(ccn4CC(=O)O)c3)c2)c(C)c1	i	?	-11%[70.6 µM]	?	9%	8%	-6%
O=C(NCCO)c1ccc(-c2ncc3cnc(C4=CCOCC4)cn23)cc1	i	i	-1%[70.6 µM]	?	·	·	·
CCOC(=O)C1(C)C=C(Nc2cccc(C(=O)O)c2)C(=O)N1c1ccccc1 (stereo not given)	·	·	·	·	10%	?	?
Cc1cc(-c2nc(C3CCOCC3)nn2Cc2ccccc2C)c(C)o1	i	?	-29%	?	·	·	·
Cc1ccc(CN2CCc3nc(C(=O)Nc4ccccc4)oc3CC2)cc1	5µM*	?	22µM*	?	14%[49.3 µM]	14%[49.3 µM]	?
Cc1ccc(-c2cccc(CN3CCCC(N[S+](=O)([O-])c4ccccc4)C3)c2)cc1Cl (stereo not given)	·	-14%	·	-23%	·	·	·
O=S(=O)(c1cccc(C(F)(F)F)c1)n1c(/C=C/c2ccccc2)nc2ccccc21	·	·	·	·	1.6µM*	?	0.56µM*
O=C(Cc1cccc(Cl)c1)N1CCC(C(=O)N2CCCC2c2nc3ccncc3[nH]2)CC1 (stereo not given)	·	i	·	0%	·	·	·
CCOC(=O)c1cc2cc(NCC3=CC(C)(C)COc4ccc(OC)cc43)ccc2o1	·	?	·	-35%	·	·	·
Cc1cc(C)cc(Nc2nc(-c3ccccc3F)no2)c1	1.6µM*	40µM*	?	45µM*	16%	14%	6.2µM*
Clc1cccc(-c2nc(-c3ccccn3)no2)c1	·	·	·	·	3.9µM*	?	0.99µM*
Cc1cccc(N2CCN(C(=O)CSCc3ccc(F)cc3)CC2)c1C	·	·	·	·	12%	9%	-8%
C[C@H](C(=O)N1CCOCC1)C1CC[C@@]2(C)Cc3sc(-c4ccccc4)nc3[C@@H](C)[C@@H]2[C@H]1O (stereo not given in full)	14µM*	?	-2%	?	6.2µM*	?	3.5µM*
CC(Oc1ccccc1F)C(=O)Nc1ccc(-c2nc3ccccc3s2)cc1 (stereo not given)	·	·	·	·	16%	11%	?
O=C(Nc1ccc(-c2nc3ccccc3s2)cc1)c1c(F)c(F)c(F)c(F)c1F	·	·	·	·	13%	10%	5%

Source: PubChem
